± gives the standard deviation.

This assay deals with RAW-Dual (murine macrophage reporter line). As to the kind of experiment: IRF reporter (Lucia luciferase) activity fold change vs agonist alone; higher = enhanced IRF activity. Particulars: modulator concentration 10 µM; agonist: LPS 0.1 ug/mL. The gist of the method:
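In 384-well plates holding 50 000 RAW-Dual murine macrophage reporter cells per well, compound at 10 μM final was pre-incubated for 1 hour at 37 °C, after which a PRR agonist was added overnight. Supernatant SEAP read with QUANTI-Blue at 620 nm absorbance reported NF-κB, and Lucia luciferase read with QUANTI-Luc luminescence reported IRF. Fold change values come from dividing each reporter signal by the mean of agonist-only control wells on the same plate, averaged over replicate plates with propagated errors.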
Consider `Nc1nc(=O)n([C@@H]2CS[C@H](CO)O2)cc1F`, for which the IRF reporter was determined as 0.98 ± 0.22.
`C1=C(c2ccccc2)Nc2nnnn2C1c1ccccc1` (stereo not given): the IRF reporter was found to be 1.34 ± 0.28.
Take `CCN(Cc1ccncc1)C(=O)C(CO)c1ccccc1` (stereo not given): the IRF reporter worked out at 0.954 ± 0.058.
Then `CCN(CC)c1ccc(C=NNC(=O)c2ccc(O)cc2)c(O)c1`, with 0.845 ± 0.038; and `CC(C(=O)O)c1ccc(C(=O)c2cccs2)cc1` (stereo not given), with 1.22 ± 0.14.
Then `O=C(Oc1ccc2ccccc2c1)c1ccccc1`, with 1.27 ± 0.12.
In the case of `CN1CCN(C(CNC(=O)c2ccccc2Br)c2ccc(F)cc2)CC1` (stereo not given), the IRF reporter turned out to be 1.06 ± 0.093.
As for `O=C(O)CSCC(=O)NC1CCSC1=O` (stereo not given), the IRF reporter stood at 1.36 ± 0.13.
With `COc1ccc(C2CC(=O)C(=Cc3c[nH]c4ccccc34)C(=O)C2)cc1` (stereo not given) the figure was 1.25 ± 0.11.
Then `O=C(NC(=S)Nc1ccccc1C(F)(F)F)c1cccc(I)c1`, with 1.24 ± 0.13; and `CC(=O)N1CCC(C(=O)NCc2cccnc2-c2cnn(C)c2)CC1`, with 1.18 ± 0.074; and `Nc1cccc(O)c1`, with 0.946 ± 0.092.
Then `Cc1cccc(C(=O)N2N=C(c3ccccc3)CC2(O)C(F)(F)F)c1` (stereo not given), with 3.2 ± 0.32.
For `O=C(O[C@H]1C[C@H]2CC3C[C@@H](C1)N2CC3=O)c1c[nH]c2ccccc12`, the IRF reporter was 0.909 ± 0.03.
Then `CC1=NN(c2ccc(C(=O)O)cc2)C(=O)C1=Cc1ccc(-c2cc(C)c(C)cc2[N+](=O)[O-])o1`, with 0.976 ± 0.07; and `Cl.Cl.Fc1ccc(C(c2ccc(F)cc2)N2CCN(CC=Cc3ccccc3)CC2)cc1`, with 0.896 ± 0.051; and `Cc1ccc(C(=O)NC(=Cc2ccccc2)C(=O)NCCCn2ccnc2)cc1`, with 1.45 ± 0.25.
Then `Cc1cc(C(=O)N2CCC(Oc3cccc4cccnc34)CC2)n(C)n1`, with 1.03 ± 0.11.
Then `COc1cc2ccc(=O)oc2cc1O`, with 1.11 ± 0.17.
Regarding `COc1ccc(C(=O)Nc2cc(C)nc3c(C)cc(C)cc23)cc1OC`, the IRF reporter came to 0.767 ± 0.15.

Source of the values: the supplement of paper PMC10646978.
